# About 83,000 compounds went through this panel and 20% of them were active in at least one assay; those are over-represented in the sample as a whole.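 Values shown are percent growth following 48 h exposure of cells in 96-well plates to a single concentration of compound; below 10 was considered active.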 A number with no mark means an inactive call. Activity calls are given as the source filed them.
# Experiments:
# Test in all cases: NCI-60 one-dose screen, 48 h (100 = growth as untreated, 0 = no growth, -100 = all killed)
# [1] = system: SR leukemia; details: 10 µM unless noted
# [2] = system: RPMI-8226 leukemia; details: 10 µM unless noted
# [3] = system: OVCAR-8 ovarian; details: 10 µM unless noted
# [4] = system: OVCAR-5 ovarian; details: 10 µM unless noted
# [5] = system: OVCAR-4 ovarian; details: 10 µM unless noted
# [6] = system: SK-OV-3 ovarian; details: 10 µM unless noted
# [7] = system: IGROV1 ovarian; details: 10 µM unless noted
# [8] = system: OVCAR-3 ovarian; details: 10 µM unless noted
# [9] = system: HS 578T breast; details: 10 µM
# [10] = system: NCI/ADR-RES ovarian; details: 10 µM unless noted
# [11] = system: T-47D breast; details: 10 µM unless noted
# [12] = system: MDA-MB-435 melanoma; details: 10 µM unless noted
# [13] = system: SW-620 colon; details: 10 µM unless noted
# [14] = system: MCF7 breast; details: 10 µM unless noted
# [15] = system: HCT-116 colon; details: 10 µM unless noted
# [16] = system: HCC-2998 colon; details: 10 µM
# [17] = system: KM12 colon; details: 10 µM unless noted
# [18] = system: BT-549 breast; details: 10 µM unless noted
Compound,growth [1],growth [2],growth [3],growth [4],growth [5],growth [6],growth [7],growth [8],growth [9],growth [10],growth [11],growth [12],growth [13],growth [14],growth [15],growth [16],growth [17],growth [18] [%]
CNC(=O)c1cc(Oc2cccc3nc(Nc4ccc(Cl)c(F)c4)ccc23)ccn1,62.2%,99.5%,48.9%,79.7%,8.11% (active),41.4%,79.3%,52.2%,37.5%,49.5%,51.3%,86.4%,82%,76.2%,45.4%,82.5%,84.4%,–
Cc1sc2c(c1C)c(=O)nc1c(-c3nc(-c4ccccc4)cs3)n[nH]n12,90.5%,93.8%,99.8%,109%,106%,89.6%,96.9%,96.4%,93.4%,96.1%,–,107%,97.3%,91.2%,100%,101%,99.4%,110
Cc1cc(C2(c3ccc(O)c(C)c3)OS(=O)(=O)c3ccccc32)ccc1O,97.2%,99.3%,107%,110%,107%,111%,105%,119%,101%,109%,110%,113%,108%,101%,104%,114%,110%,–
COC(=O)[C@]12CC[C@@H](C)[C@H](C)[C@@H]1C1=CC[C@@H]3[C@@]4(C)C(C#N)=CC(C)=C4CC[C@@]3(C)[C@]1(C)CC2,68%,76.7%,103%,91.9%,88.3%,99.3%,106%,88.9%,97.5%,89.2%,–,88.1%,87.2%,90.1%,68.4%,80%,84.6%,98.7
Cc1cc(C(O)CN(C)C)cc2c1ccc1cc(C(C)C)ccc12 (configuration not stated),-19.6% (active),-22.6% (active),-46.5% (active),49.5%,-2.02% (active),83.7%,-64.4% (active),64.7%,-0.73% (active),59.8%,-33% (active),-80.8% (active),-89.8% (active),-99.8% (active),-100% (active),-89.1% (active),-95.5% (active),–
COc1ccc(C2CC(=O)c3c(O)c(OC)c(OC)c(OC)c3O2)cc1O (configuration not stated),22.7%,34.3%,26.8%,81.1%,47.9%,40%,48.2%,-5.96% (active),14.8%,3.97% (active),–,-46.9% (active),20.2%,24.8%,7.57% (active),12.7%,12.5%,64.6
O=C(Cc1ccccc1)Nc1nnc(NC2CCN(c3nnc(NC(=O)Cc4ccccc4)s3)CC2)s1,84.9%,58.9%,95.2%,94.3%,98.8%,84%,84.8%,94.4%,78.6%,98.4%,–,102%,99.8%,87.4%,89.2%,101%,59.2%,82
COc1cc2nc(Nc3cccc(Cl)c3)nc(N)c2cc1OC,67.4%,35.7%,87.4%,111%,72.7%,114%,64.5%,89.2%,109%,74.1%,–,84.7%,83.6%,81.5%,33.7%,-59.3% (active),61.4%,78.6
Cc1ccc(N)cc1CN1C(=O)c2ccccc2C1=O,87.4%,99.3%,101%,104%,110%,94.2%,105%,117%,106%,107%,–,106%,108%,108%,93.4%,104%,111%,–
O=C(Nc1cccc([N+](=O)[O-])c1)c1ccc(Cl)c(Cl)c1,80.7%,79.1%,43.5%,94.2%,16.7%,53.3%,47%,53.8%,70%,79%,54.8%,92%,96.2%,49%,56.8%,120%,93.8%,–
CCN1CCN(Cc2ccc(NC(=O)Nc3nc(-c4cc(OC)c(OC)c(OC)c4)cs3)cc2C(F)(F)F)CC1,-32.6% (active),-26% (active),14.1%,71.3%,14.1%,36.1%,49.5%,22.8%,40%,-6.84% (active),-23.9% (active),-51.4% (active),3.34% (active),-15.2% (active),-58% (active),-36.6% (active),-56.8% (active),–
C=C1C[C@H](O)[C@H](Br)C(C)(C)[C@@]12CCC(C)=C(Cl)C2,5.02% (active),-18.2% (active),29%,43.3%,27.3%,12.1%,40.1%,35.2%,22.3%,22.1%,28.7%,9.73% (active),29.8%,16.3%,9.9% (active),42.3%,13.7%,–
CCc1nc2cc(/C=C/C(=O)NO)ccc2c(=O)n1CCc1ccc(F)cc1,10.7%,6.42% (active),5.85% (active),25.7%,25.4%,-16.3% (active),28%,-13.5% (active),52.6%,–,-0.122% (active),17.3%,6.35% (active),10.2%,3.23% (active),32.4%,–,23.8
NN1C(=O)CSC1=S,98.5%,102%,111%,96.8%,105%,98.6%,110%,110%,101%,114%,104%,100%,111%,94.8%,96.8%,110%,106%,–
COc1cc2c(cc1OCCCCN1CCN(CC(=O)Nc3ccc(Cl)cc3C(=O)c3ccccc3Cl)CC1)N=CC1CCCN1C2=O (configuration not stated),-66.7% (active),-74% (active),-65.5% (active),-51.7% (active),-91.4% (active),-76% (active),-88.2% (active),-94.6% (active),-66.4% (active),2.24% (active),-65.4% (active),-93.8% (active),-57% (active),-67.1% (active),-66.2% (active),–,-55.5% (active),–
CCOc1ccc(N=C(C)Nc2ccc(OCC)cc2)cc1,84.5%,116%,106%,104%,104%,121%,106%,133%,106%,101%,105%,115%,104%,102%,–,104%,117%,–
CC(=O)O[C@]1(C)C[C@H](O)[C@]2(O)C=CO[C@H](O[C@@H]3O[C@H](CO)[C@@H](O)[C@H](O)[C@H]3O)[C@@H]21,92.3%,104%,110%,103%,99.8%,102%,100%,108%,112%,107%,–,102%,113%,94.4%,98.1%,116%,95.1%,94.6
CC(=O)Oc1ccccc1C(=O)N=C1[Se]CCN1C(=O)c1ccccc1OC(C)=O,24%,12.1%,-12.1% (active),-12.4% (active),-2.68% (active),-30.6% (active),-15.1% (active),-74.2% (active),-14.9% (active),-6.15% (active),-15.2% (active),-57.2% (active),-26.7% (active),5.48% (active),-44% (active),-4.02% (active),-12.6% (active),–
